Results taken from the supplement of paper PMC9844399.
Where a name gives a salt, the structure may show the parent alone.

Tested on: HeLa
Experiment: nuclear count per well, robust Z-score vs DMSO; higher = more cells (less toxicity)
Conditions: 10 µM; 6 h
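Note: Hoechst-stained nuclei counted by automated confocal imaging of four fields per well in 384-well plates, with the robust Z-score based on the per-plate DMSO median and robust SD.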

| Structure (SMILES) | nuclear count per well |
| --- | --- |
| CCN(CC)CCCC(C)Nc1ccnc2cc(Cl)ccc12 (centres undefined) [Chloroquine] | 1.17 |
| CCOc1nc2cccc(C(=O)O)c2n1Cc1ccc(-c2ccccc2-c2nnn[nH]2)cc1 [Candesartan] | 0.584 |
| CC(=O)S[C@@H]1CC2=CC(=O)CC[C@]2(C)[C@H]2CC[C@@]3(C)[C@@H](CC[C@@]34CCC(=O)O4)[C@H]12 [Spironolactone] | 0.292 |
| O=C(O)COCCN1CCN(C(c2ccccc2)c2ccc(Cl)cc2)CC1 (centres undefined) [Cetirizine HCl] | 0.123 |
| C1CCC(C(CC2CCCCN2)C2CCCCC2)CC1 (racemic) [rac Perhexiline Maleate] | -0.437 |
| CC12CC3CC(C)(C1)CC(N)(C3)C2 | -0.93 |
| Nc1cc(N2CCCCC2)nc(N)[n+]1[O-] [Minoxidil] | 0.407 |
| CC(=O)OCC(=O)[C@@]1(O)CC[C@H]2[C@@H]3CCC4=CC(=O)CC[C@]4(C)[C@H]3C(=O)C[C@@]21C [Cortisone Acetate] | 0.291 |
| C[N+]1(C)[C@@H]2CC[C@H]1C[C@@H](OC(=O)C(O)c1ccccc1)C2 (some centres undefined) [Homatropine Methylbromide] | -0.998 |
